DT40 TDP1 CPT – DT40-hTDP1 cell growth loss with CPT. chicken DT40 Tdp1-/-;hTDP1 cells + 20 nM CPT, ATP luminescence, 48 h. Potency, µM (doses to about 46.2 µM), for the others: at the highest dose activity change, negative = growth inhibition, usual class: inhibitors. actives 12% (n = 420,000). AID 686979; note: potency is the fitted concentration of half-maximal effect; % is set by controls: 0 for no effect and ±100 for the full control effect; nearly all actives have a fitted effect of over 55% in size
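Chicken DT40 Tdp1-/- cells complemented with human TDP1, 400 cells/well, exposed to compounds plus 20 nM camptothecin for at least 48 h at 37 C; viability read as ATP content by CellTiter-Glo luminescence.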
ClpP mod – qHTS Assay for Activators of ClpP; ATP-dependent Clp protease proteolytic subunit (Bacillus subtilis (strain 168)), P80244; purified B. subtilis ClpP, FRET peptide cleavage, 20 min; Potency, µM (series often up to 57.5 µM), for inactives: top-dose activity change, negative = active; actives 1.9% (n = 340,000); AID 651965, 2013; active = well fitted falling curve with a large enough effect; inconclusive = small, poorly fitted or top-dose-only effect; inactive = no such curve, though single readings can be large or run the other way; note: potency is the fitted concentration of half-maximal effect; the source files actives as falling curves though it sought activators and does not explain the sign; nearly all actives have a fitted effect of over 65% in size
Target sequence (P80244 whole entry, looked up): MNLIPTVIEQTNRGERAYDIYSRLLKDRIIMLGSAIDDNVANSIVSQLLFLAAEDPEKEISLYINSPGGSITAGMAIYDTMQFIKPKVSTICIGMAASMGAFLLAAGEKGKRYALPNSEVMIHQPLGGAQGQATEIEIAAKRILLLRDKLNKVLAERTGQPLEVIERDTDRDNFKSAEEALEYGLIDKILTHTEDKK
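FRET quenching reversal measured ClpP activation: 10 microg/mL B. subtilis ClpP at pH 8 with the FRET-FV decapeptide, read at 430 nm after 320 nm excitation. The 20-min minus 0-min signal was scaled between DMSO/no-enzyme wells and ADEP (5.8 microM final).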
IL1B secr inh – blocks inflammasome-driven IL-1 beta release; THP-1 LPS/ATP IL-1B secretion, AlphaLISA, 16 h; hits give low values; activity change, % at 57.5 µM; actives 4.7% (n = 360,000); in the data active = activity change below about -50%; inconclusive = mostly about -30% to -49%; note: % is set by controls: 0 for no effect and ±100 for the full control effect
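Secreted IL-1B measured by AlphaLISA bead assay after 16 h compound exposure of THP-1 cells; compounds (final up to 57.5 uM) added 1 h before LPS (250 ng/mL) and ATP (1.25 mM) stimulation; lower signal means less secretion.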
DRD3 antagonist – D3 dopamine receptor (human) antagonism; D3R cells, DiscoveRx beta-arrestin luminescence, antagonist mode; hits give low values; max response, negative = inhibition, %; actives 2.5% (n = 360,000); AID 652054; in the data active = max response below about -50%; inconclusive = no clear call, values can overlap the other calls; note: % is set by controls: 0 for no effect and ±100 for the full control effect
Target sequence (P35462 whole entry, looked up): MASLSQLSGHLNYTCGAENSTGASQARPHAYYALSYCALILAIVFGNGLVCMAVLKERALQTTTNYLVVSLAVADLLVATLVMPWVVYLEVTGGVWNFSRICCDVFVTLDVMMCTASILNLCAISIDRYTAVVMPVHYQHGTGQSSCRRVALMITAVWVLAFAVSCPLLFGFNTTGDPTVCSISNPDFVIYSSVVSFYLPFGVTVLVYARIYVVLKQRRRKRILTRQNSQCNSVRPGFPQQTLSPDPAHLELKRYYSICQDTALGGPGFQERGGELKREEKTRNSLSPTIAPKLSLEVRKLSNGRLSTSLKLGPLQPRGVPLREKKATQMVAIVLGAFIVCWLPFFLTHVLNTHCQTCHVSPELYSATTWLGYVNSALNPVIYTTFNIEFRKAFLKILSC
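Cells expressing the human receptor were seeded at 1500 cells/well, incubated overnight at 37 degrees C in 5% CO2, then exposed to library compounds with dopamine controls for 90 minutes at 37 degrees C before luminescent detection.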
DRD3 agonist – activates the human D3 dopamine receptor; P35462; actives 0.58% (n = 410,000); max activation, %; D3R DiscoveRx beta-arrestin cells, luminescence, 90 min; AID 652048; in the data active = max activation above about 30%; note: 0% is about no effect
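Cells at 1500/well, incubated overnight, then treated with pinned compounds (dopamine as control) for 90 min at 37 degrees C. DiscoveRx reagent added for 30 - 60 minutes at room temperature; luminescence read.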
TDP1 cell noCPT – qHTS for Inhibitors of human tyrosyl-DNA phosphodiesterase 1 (TDP1): qHTS in cells in absence of CPT; actives 15% (n = 420,000); AID 686978, 2013; DT40 Tdp1-/- hTDP1 cells, no CPT, ATP luminescence, 48 h; Potency, µM (highest dose often 46.2 µM), for the others: top-dose activity change, negative = growth inhibition, hits mostly inhibitors; note: potency is the fitted concentration of half-maximal effect; % is set by controls: 0 for no effect and ±100 for the full control effect; nearly all actives have a fitted effect of over 55% in size
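Chicken DT40 Tdp1-/- cells stably complemented with human TDP1 were seeded at 400 cells/well with DMSO in place of 20 nM camptothecin. After compound pinning, cells grew at least 48 hr at 37 °C; viability read by CellTiter-Glo luminescence.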
* hit, by the source's call; i = inactive; ? = inconclusive; . = no result given; [ ] = dose if it differs, or a comment. The list is not random: actives were taken first. Their share in the collection is about 21%. Unless noted, calls come from the whole dose curve; as a rule, active = well fitted inhibition curve with a large enough effect; inconclusive = small, poorly fitted or top-dose-only effect; inactive = flat fitted curve, though single readings scatter.

SMILES	DT40 TDP1 CPT	ClpP mod	IL1B secr inh	DRD3 antagonist	DRD3 agonist	TDP1 cell noCPT
N#C/C(=C(/O)c1cccs1)c1nc2ccccc2[nH]1	?	3%	58	-22	-5	-21%
CC(Sc1n[nH]c(N)n1)C(=O)Nc1ccc(Cl)cn1 (stereo not given)	-8%	-2%	13	-17	0	2%
Cc1c(CCOC(=O)CC23CC4CC(CC(C)(C4)C2)C3)sc[n+]1CC(=O)c1ccccc1	16µM*	-2%	-81*	-8	-8	16µM*
Nc1c(N(CCC2=CCCCC2)C(=O)Cc2ccccc2F)c(=O)[nH]c(=O)n1Cc1ccccc1	1%	-2%	0	5	-7	?
CC(C)Oc1ccc(S(=O)(=O)N2CCOCC2)cc1NC(=O)c1cc([N+](=O)[O-])ccc1N1CCOCC1	-1%	-1%	-2	12	1	9%
COc1ccc(Cl)cc1NC(=O)CSC1=Nc2ccccc2C2=NC(CC(=O)NC3CCCCC3)C(=O)N12 (stereo not given)	18µM*	-2%	.	.	2	-93%
CCc1cccc(NS(=O)(=O)c2ccc3c(c2)N(CC(=O)OC)C(=O)CS3)c1	18µM*	-5%	.	.	-4	?
CC(C)c1cnc2c(c1SCC(=O)c1ccc(Cl)cc1)c(=O)n(C)c(=O)n2C	18µM*	-5%	.	.	-5	23µM*
Cc1ccc(CNC(=O)Cn2cc(S(=O)(=O)Cc3ccccc3Cl)c3ccccc32)cc1	18µM*	-3%	.	.	-10	15µM*
COc1ccc(CNC(=O)CNC(=O)c2cccs2)c(OC)c1	-12%	-1%	12	1	1	20%
CCN(c1ccccc1)S(=O)(=O)c1ccc(C(=O)NCC(c2cccs2)N(C)C)cc1 (stereo not given)	-12%	-1%	23	-52*	-13	?
Nc1ccc2nc(-c3ccc(O)cc3)sc2c1	21µM*	22%	.	.	3	21µM*
O=C(Nc1cccc(O)c1)c1ccc([N+](=O)[O-])cc1Cl	15µM*	-1%	15	0	13	?
O=C(Nc1ccc(Cl)cn1)C1CCCN(c2ncnc3c2nc2n3CCCCC2)C1 (stereo not given)	21µM*	2%	-10	25	4	21µM*
CN(Cc1ccn[nH]1)C(=O)C1CCC(=O)N(Cc2cccc(C(F)(F)F)c2)C1 (stereo not given)	7%	-1%	-1	-9	-4	1%
CC(C)(C)c1ccc(S(=O)(=O)NC(=O)C2(C)CCN2C(=O)Cc2cccs2)cc1 (stereo not given)	4%	1%	-2	-8	-18	0%
CCOC(=O)c1[nH]c2ccccc2c1NC(=O)CCN1CCN(C(=O)OCC)CC1	-5%	22µM*	-2	?	2	2%
Cc1ccc(C)c(NC(=O)CCc2c(C)n(C)c3cc(-c4ccccc4C)nn3c2=O)c1	21µM*	4%	.	.	-2	15µM*
COc1ccc(CNC(=O)Nc2cccc(C(F)(F)F)c2)cc1OC	?	-3%	3	8	-5	9.2µM*
O=C(C1CCCN(S(=O)(=O)c2cccc3nsnc23)C1)N1CCN(c2ccccc2F)CC1 (stereo not given)	18µM*	0%	.	.	6	15µM*
Cc1ccccc1OCC(=O)OCC(=O)NCc1ccccc1Cl	-15%	0%	9	2	2	-1%
CC1(Cc2ccccc2OC(F)(F)F)C(=O)Nc2ccc(S(=O)(=O)NC3CCCCC3)cc21 (stereo not given)	?	2%	-2	-14	1	?
CCNc1ccc(-c2nc(-c3ccco3)no2)cc1[N+](=O)[O-]	-6%	-1%	.	.	4	-11%
O=C(NC1CCCC1)c1cccc2c1C(=O)c1ccc(/C=C/c3ccccc3)cc1S2(=O)=O	?	-28%	33	22	8	18µM*
COc1cc(C(C)=O)ccc1OCc1cn(CC(=O)c2ccc(O)cc2)nn1	?	2%	-3	-72*	3	-9%
SMILES	DT40 TDP1 CPT	ClpP mod	IL1B secr inh	DRD3 antagonist	DRD3 agonist	TDP1 cell noCPT
O=c1c2ccc([N+](=O)[O-])cc2ncn1CCOc1ccc(Cl)cc1	18µM*	0%	-6	62	6	15µM*
O=C(c1ccccc1SCc1ccc(F)cc1)N1CCOCC1	-7%	1%	-20	12	0	-29%
CC(=O)Nc1ccc(CN2CCCCCCC2)cc1	-14%	-2%	12	?	-3	-24%
CCCNc1nc2c(c(=O)n(C)c(=O)n2C)n1Cc1ccc(F)cc1	6.5µM*	0%	13	8	2	9.2µM*
Cc1[nH]nc(-c2ccc(OCc3cnn(-c4ccccc4)c3)cc2O)c1Oc1ccc(F)cc1	?	-17%	60	5	2	?
O=C1CC[C@H](O)CCN1[C@H](CSc1ccccc1)Cc1ccccc1	?	-4%	20	-20	-21	?
C=C(C)COc1ccc(-c2nc(N)ncc2Oc2ccccc2OC)c(O)c1	?	-1%	-62*	4	-3	?
CCc1ccc(-c2cn3c(n2)sc2cc(C(=O)NC4CCCCCC4)ccc23)cc1	12µM*	-9%	.	.	5	10µM*
COc1cccc(-n2c(=O)c3cc(OC)c(OC)cc3n(CC(=O)Nc3ccccc3)c2=O)c1	?	4%	.	.	-7	?
CN1C(=O)c2ccc(Oc3ccccc3)cc2C1=O	18%	.	13	-7	-4	-7%
O=C1CCC(C(=O)Nc2cccc(S(=O)(=O)Nc3ccccc3F)c2)=NN1	18µM*	.	-12	4	11	13µM*
CC(c1ccccc1)n1ccnc1CO (stereo not given)	2%	0%	-3	-12	-2	-6%
CC(Oc1ccc(Cl)cc1Cl)C(=O)NNC(=O)C(=O)N1CCCC1 (stereo not given)	-6%	.	0	-3	-1	?
COc1cc2c(=O)n(CCC(=O)NCC3CCCO3)c(=O)n(CC(=O)Nc3ccc(C)cc3C)c2cc1OC (stereo not given)	-15%	4%	12	3	2	-15%
CSc1ccc(Cl)c(C(=O)N2CCN(c3ncccn3)CC2)c1	1%	-29%	11	-6	3	11%
NC(=S)NN=C1C=CCCC1	2.9µM*	-3%	14	-13	6	4.6µM*
CCn1c(O)c(N=NC(=O)CNC(=O)Cc2ccccc2)c2ccccc21	-20%	-2%	-9	3	-2	18%
